Several values for one entry are separate records, joined by “and”; a condition that tells them apart may be missing. Equal entries are not always repeated. In all, about 340,000 compounds went through this assay and about 390 (0.11%) were called active.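 How the source made its calls: active means inhibition above the mean inhibition of all tested compounds plus 3 SD (cut at about 17% in these data); inactive means the rest.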 The full list was thinned out, with actives kept by preference.

For the experiment, the target named is Troponin I, cardiac muscle (Homo sapiens) + Troponin T, cardiac muscle (Homo sapiens) + Troponin C, slow skeletal and cardiac muscles (Homo sapiens) (UniProt P19429+P45379+P63316). Kind of experiment: calcium desensitizers of cardiac thin filaments – biochemical, IANBD-TnC fluorescence, EC70 calcium, primary screen (AID 493244).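 Further: assay run at fixed EC70 calcium of 1.6 mM.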 As to conditions: IANBD-labeled cardiac RTF, Ca2+ fluorescence; at 7.15 µM; active compounds read high.
For the molecule `CCCCn1c(N)c(N(CC(C)C)C(=O)CSc2ccc([N+](=O)[O-])cc2)c(=O)[nH]c1=O`, the inhibition is -11.5% (inactive).

Consider `CCOc1ccc(-n2c(SC(C)C(=O)OC)nc3c(c2=O)SCC3)cc1` (stereo not drawn), for which the inhibition is -6.85% (inactive).

In the case of `COc1ccc(C(CNC(=O)c2cc(S(=O)(=O)Nc3cccc(C)c3)ccc2C)N2CCCC2)cc1` (stereo not drawn), the inhibition is -1.95% (inactive).

For the molecule `O=C(O[C@@H]1[C@H](Cc2ccccc2)NS(=O)(=O)[C@H]2C[C@@H]3C=C[C@]12O3)c1ccccc1Br`, the inhibition is -4.49% (inactive).

For `Cc1c(S(=O)(=O)N2CC(C)CC(C)C2)c(=O)n(C)c(=O)n1C` (stereo not drawn), the inhibition is -1.29% (inactive).

Turning to `O=C(NCCC1CCCCN1S(=O)(=O)c1ccc(Cl)cc1)C(=O)NCc1ccco1` (stereo not drawn), the inhibition is -6.03% (inactive).

In the case of `O=C(c1ccco1)N1CCN(C(=S)Nc2cc(F)cc(F)c2)CC1`, the inhibition was -7.48% (inactive).

Take `COc1ccccc1C(=O)N1CCNC(=O)C1CC(=O)Nc1ccc(Cl)cc1` (stereo not drawn): the inhibition is 1.41% (inactive).

Consider `O=C(Nc1cccnc1)c1cc2cc(Br)ccc2oc1=O`, for which the inhibition was 3.93% (inactive).

For `NC1=NC(c2ccc([N+](=O)[O-])cc2)N(c2ccc(F)cc2)C(N)=N1` (stereo not drawn), the inhibition is 4.59% (inactive).

On to `COc1cccc(N(CC(=O)NC2CCCCCC2)S(=O)(=O)c2ccccc2)c1`, for which the inhibition was -9.96% (inactive).

As to `Cc1ccc(NC(=O)C(C)OC(=O)C2CC3CCCC(C2)C3=O)cc1S(=O)(=O)N1CCOCC1` (stereo not drawn), the inhibition is -1.77% (inactive).

In the case of `Cn1cnc([N+](=O)[O-])c1Sc1ccccc1`, the inhibition is 7.04% (inactive).

On to `CC1(C)C/C(=N/Nc2ccc([N+](=O)[O-])cc2[N+](=O)[O-])C(C)(C)O1`, for which the inhibition was -8.69% (inactive).

Take `O=C(O)c1ccccc1N=N/C(=N/Nc1cc(S(=O)(=O)O)ccc1O)c1ccccc1`: the inhibition is 5.68% (inactive).

On to `COC(=O)C1=NN(c2ccccc2)C2C(=O)N(c3ccccc3OC)C(=O)C12` (stereo not drawn), for which the inhibition was -2.73% (inactive).

In the case of `CNC(=O)COc1ccc(S(=O)(=O)Nc2ccccc2)cc1`, the inhibition is -0.29% (inactive).

`Cc1cc(C)cc(N(CC(=O)NC2CCCC2)C(=O)CCC(=O)Nc2cc(C)on2)c1`: the inhibition is -4.35% (inactive).

As for `COc1ccc(NC(=O)NCc2ccc3c(c2)OCO3)c(OC)c1`, the inhibition is -6.62% (inactive).

With `OCCC1CN(Cc2ccc(Oc3ncccn3)cc2)CCN1CCc1ccccc1` (stereo not drawn), the inhibition was -5.37% (inactive).

As for `N#CC1(Nc2ccc(-c3ccc(Cl)cc3)cc2)CCCC1`, the inhibition was -2.12% (inactive).

In the case of `CCOC(=O)c1sc(N(Cc2ccccc2)C(=O)CN2C(=O)CN(C)C2=O)nc1C`, the inhibition was -19.2% (inactive).

For the molecule `O=C(CNC(=O)C12CC3CC(CC(C3)C1)C2)OCC(=O)N1CCCCC1`, the inhibition was -10.1% (inactive).

With `COc1ccc(C(C#N)(CC(=O)O)c2cnccn2)cc1OC` (stereo not drawn), the inhibition is 2.97% (inactive).

Turning to `Cc1cc(C)cc(OCC(=O)NNC(=O)CCN2C(=O)c3ccccc3C2=O)c1`, the inhibition was -1.71% (inactive).

Consider `CCCCC(NC(=O)c1cccc(Br)c1)C(=O)O` (stereo not drawn), for which the inhibition is -10.9% (inactive).

Regarding `CCN(CC)C(=O)[C@H]1CC(CC(=O)NCc2ccco2)C(=O)N2CCc3c([nH]c4ccccc34)[C@]12C` (stereo partly drawn), the inhibition is -0.12% (inactive).

Take `Cc1ccc(CNC(=O)Cc2cn(C)c3ccccc23)cc1`: the inhibition is -0.42% (inactive).

As to `CCCN(CCC)CCCNC(=O)CNC(=O)c1nn(-c2ccc(OC)cc2)c(=O)c2ccccc12`, the inhibition is 1.59% (inactive).

`Cc1cc(C)c2nc(SCC(=O)N(C)C3CCS(=O)(=O)C3)cc(C)c2c1` (stereo not drawn): the inhibition is -11.7% (inactive).

As to `Cc1cc(OCc2ccc(C(=O)Nc3ccc(C(=O)O)cc3)o2)ccc1Cl`, the inhibition was 2% (inactive).

Regarding `CCCC/S(C)=N/S(=O)(=O)c1ccc(C)cc1` (stereo not drawn), the inhibition is -2.27% (inactive).

`C[C@]12CCC(=O)C=C1C=CC1C2CC[C@@]2(C)C1CC[C@@]21CCC(=O)O1` (stereo partly drawn): the inhibition was 2.44% (inactive).

As to `Cc1cccc(-c2c(NC(=O)c3ccco3)oc3ccc(Cl)cc3c2=O)c1`, the inhibition was -4.74% (inactive).

Turning to `Cc1ccc(CSc2ccc(S(=O)(=O)N3CCCCC3)cn2)cc1`, the inhibition was -3.54% (inactive).

`COc1cc(OC)cc(C(=O)NCC(=O)OCC(=O)NC(C)CCc2ccccc2)c1` (stereo not drawn): the inhibition was -1.01% (inactive).

Take `O=C(N/N=C/c1ccccc1O)/C(=C/c1ccccc1)CCO`: the inhibition is -2.95% (inactive).

Regarding `CCCCCCCCNS(=O)(=O)CCNC1CCCCC1`, the inhibition is -2.61% (inactive).

Consider `O=C1c2ccccc2C(Nc2ccc3c(c2)OCCO3)N1Cc1ccco1` (stereo not drawn), for which the inhibition is 0.13% (inactive).

For the molecule `Cc1cc(CNC(=O)C2CCC(=O)N(CCc3ccc(Cl)cc3)C2)no1` (stereo not drawn), the inhibition is 1.17% (inactive).

In the case of `CCS(=O)(=O)c1ccc(-c2cccc(NC(=O)c3ccc(Br)o3)c2)nn1`, the inhibition is 9.7% (inactive).

With `COc1cc(OC)cc(C(=O)NCC(=O)OCc2csc(-c3ccccc3)n2)c1`, the inhibition is 17.6% (active).

`Cc1ccc(C(=O)C[n+]2cc(-c3ccccc3)n3c2CCCCC3)cc1`: the inhibition was -12.2% (inactive) and -7.58% (inactive).

With `Cc1ccc(S(=O)(=O)Cn2nnnc2CN2CCN(Cc3ccc4c(c3)OCO4)CC2)cc1`, the inhibition was -16.1% (inactive).

As for `Cc1ccc(NC2=C(Cl)C(=O)OC2OC(=O)c2ccccc2C)cc1` (stereo not drawn), the inhibition was 5.74% (inactive).

With `CCCCN(C(=O)CSCc1ccc(C)cc1)c1c(N)n(Cc2ccccc2)c(=O)[nH]c1=O`, the inhibition is -2.92% (inactive).

With `CC1(c2ccc3ccccc3c2)NC(=O)NC1=O` (stereo not drawn), the inhibition is -8.57% (inactive).

As for `COC(=O)CCc1sc(Nc2ccc(Br)cc2)nc1-c1ccc(OC)cc1`, the inhibition was 20.8% (active).

For `CCCn1c(=O)c(-c2ccccc2)c(O)c2ccccc21`, the inhibition is -0.9% (inactive).

On to `Cc1ccc(S(=O)(=O)N2CC(O)C[C@H]2C(=O)OCC(=O)Nc2ccc(N3CCOCC3)cc2)cc1C` (stereo partly drawn), for which the inhibition is -9.94% (inactive).

Regarding `Cc1ccc(S(=O)(=O)N(CC(=O)Nc2cccc([N+](=O)[O-])c2)Cc2ccc(Cl)cc2)cc1`, the inhibition was 18.4% (active).

For `CC(C)c1cc(C(=O)N/N=C/c2ccoc2)c(O)c(C(C)C)c1`, the inhibition was -3.15% (inactive).

For `Cc1ccccc1N(C(=O)Cc1cccs1)C(C(=O)NC1CCCCC1)c1cn(C)nc1C` (stereo not drawn), the inhibition is -6.48% (inactive).

For `O=C(Nc1ccc2c(c1)CCC2)c1cccc(S(=O)(=O)Nc2ccccc2Cl)c1`, the inhibition is 3.16% (inactive).

In the case of `Cc1ccc2nc(Nc3ncc4c(n3)CC(C)(C)CC4=O)nc(C)c2c1`, the inhibition is -5.46% (inactive).

For the molecule `CSCCC1NC(=O)N(CC(=O)Nc2cccc(S(=O)(=O)N3CCCCCC3)c2)C1=O` (stereo not drawn), the inhibition is -6.38% (inactive).

With `Cc1ccc2c(c1)N(CC(=O)N1CCC(O)CC1)C(=O)CO2`, the inhibition is 6.2% (inactive).

`COc1cc(OC)c2c(c1)OC(=O)CC2c1cc(OC)c(OC)c(OC)c1` (stereo not drawn): the inhibition is -1.64% (inactive).

Regarding `COc1ccc(CSc2nnnn2-c2ccc(O)cc2)cc1F`, the inhibition was -11.7% (inactive).

`Cc1ccc(CN2CC(C(=O)NNC(=O)Cn3ccc(C(F)(F)F)n3)CC2=O)cc1` (stereo not drawn): the inhibition was -7.66% (inactive).

`O=C(O)CCCCOn1ccnc1`: the inhibition is -6.34% (inactive).

Take `CCCCOc1ccc(N(CC(=O)NCC2CCCO2)C(=O)CCC(=O)Nc2cc(C)ccn2)cc1` (stereo not drawn): the inhibition is -5.97% (inactive).

Consider `COc1ccc(NC(=O)CC2COc3ccccc3O2)c(OC)c1` (stereo not drawn), for which the inhibition was 17.3% (active).

For the molecule `Cc1nc2ccc(S(=O)(=O)NCC(=O)O)cc2s1`, the inhibition was -1.72% (inactive).

Turning to `CC(=O)Nc1nc(N(C)C)nc(N(C)C)n1`, the inhibition was 2.09% (inactive).

Regarding `NC(=O)C1(Nc2ccc([N+](=O)[O-])cc2)CCCC1`, the inhibition was 1.13% (inactive).

For `COc1ccc2c(c1)cc1n2CCN=C1NN`, the inhibition was -7.01% (inactive).

`COc1cc(OC)cc(-c2c(-c3ccc(F)cc3)c3cc(-c4ccc5cc[nH]c5c4)ccc3n2C)c1`: the inhibition is 0.02% (inactive).

The inhibition is the change of the read-out against control, counted positive when it falls.
